# Screens from PubChem.
# Anthrax LF prot – anthrax lethal factor protease inhibition. hit rate 0.12% among 360,000. inhibition, % at 10 µM. AID 588501. P15917. multiplex microsphere protease cleavage assay, LF
# BoNT-F LC inh – inhibitors of Botulinum neurotoxin F light chain protease | inhibition, % at 10 µM | Multiplex microsphere protease cleavage assay, flow cytometry | AID 588497 | hit rate 0.22% among 360,000; in the data active = inhibition above about 35%, passing the limit was not always enough; inconclusive = no clear call, values can overlap the other calls
# Bead autofluor – counter-screen for toxin protease inhibitors: compound fluorescence. compound autofluorescence counterscreen, microsphere flow cytometry; active compounds read high. fluorescence intensity (test concentration not listed). hit rate 3.1% among 360,000; in the data active = fluorescence intensity above about 16000; inconclusive = no clear call, values can overlap the other calls
# BoNT-A LC inh2 – inhibitors of Botulinum neurotoxin A light chain protease. multiplex microsphere protease substrate cleavage, flow cytometry. inhibition, % at 10 µM. hit rate 0.17% among 360,000
# Hits are given with their value; n = inactive; u = inconclusive. Hits are enriched below; roughly 3.5% of the tested compounds scored in any of these assays. Rule as the data show it, unless noted: active = inhibition above about 30%; inconclusive = no clear call, values can overlap the other calls; inactive = below that.
SMILES,Anthrax LF prot,BoNT-F LC inh,Bead autofluor,BoNT-A LC inh2
Cc1ccc(-n2nnnc2SCn2nnc3ccccc3c2=O)cc1,n,n,n,n
COc1ccccc1CCC(=O)N1CCN(S(=O)(=O)c2cc(C(F)(F)F)ccc2Cl)CC1,n,n,n,n
CCOc1ccccc1OCc1nn2c(COc3ccccc3)nnc2s1,n,n,16185,n
COc1cccc(C(C(=O)NC2CCCCC2)N(C(=O)Cc2cccs2)c2ccc(-n3cnnn3)c(OC)c2)c1 (stereo not drawn),n,n,22984,n
O=C1CSc2ccc(C(=O)NCCc3ccc(Cl)cc3Cl)cc2N1,n,n,n,n
CC(C)c1ccc(NC(=O)C2CCN(S(=O)(=O)c3ccc4c(c3)C(C)(C)C(=O)N4C)CC2)cc1,n,n,n,n
CCN(CC)S(=O)(=O)c1ccc(S(=O)(=O)NCc2cccs2)cc1,n,n,n,n
Cc1cc(C(=O)N2CCC3(CC2)OCCO3)no1,n,n,n,n
COc1ccc(NC(=O)C2CCCN2S(=O)(=O)c2ccc(C)cc2)cc1 (stereo not drawn),n,n,17367,n
C=CCNc1nnc(SC2CC(=O)N(c3ccc(OC)cc3)C2=O)s1 (stereo not drawn),n,n,17184,n
CCc1ccccc1NC(=O)Cn1nnc(C(=O)NCc2cccc(OC)c2)c1N,n,n,n,n
CCS(=O)(=O)N1CCC(C(=O)NCc2ccc3c(c2)OCO3)CC1,n,n,n,n
CCN(CC)C(=O)CN(C#N)c1nc(OC)nc(N(C)C)n1,n,n,n,n
Cc1ccc(/C(N)=N/OC(=O)CCC2CCCCC2)cc1,n,n,16562,n
COc1cccc(-c2cc(C(=O)Nc3cc(C)on3)no2)c1,n,n,22051,n
Cc1cccc(C)c1NC(=O)C1CCCN(CCCc2ccccc2)C1 (stereo not drawn),n,n,n,n
Cc1c(Cl)cccc1NC(=S)N(CCN(C)C)C(C)c1ccccn1 (stereo not drawn),n,n,n,n
CC1(NC(=O)c2cc(S(=O)(=O)N3CCCCC3)ccc2Cl)CCS(=O)(=O)C1 (stereo not drawn),n,n,24171,n
CC(C)(C)SCCNC(=O)CN(c1ccc(F)c(Cl)c1)S(C)(=O)=O,n,n,23547,n
O=C(c1ccc(Cl)c(S(=O)(=O)NCc2ccccc2)c1)N1CCN(c2ccccn2)CC1,n,n,18872,n
COc1nn(CC(=O)N2N=C(C)CC2(O)C(F)F)cc1[N+](=O)[O-] (stereo not drawn),n,n,n,n
COc1cc(/C=C2/N=C(C3CCCCC3)OC2=O)cc(OC)c1OC,n,n,20975,u
O=C(CN1CCN(S(=O)(=O)c2ccc(F)cc2)CC1)NCC1(N2CCOCC2)CCCCC1,n,n,n,n
C(=C\c1ccccc1)/CSc1nnc(-c2ccccc2)n1Cc1ccco1,n,n,23193,n
Cc1cccc(/C(N)=N/OC(=O)Cc2cccs2)c1,n,n,19950,n
SMILES,Anthrax LF prot,BoNT-F LC inh,Bead autofluor,BoNT-A LC inh2
N#CCSc1nnc(-c2ccc(S(=O)(=O)N3CCOCC3)cc2)n1CC1CCCO1 (stereo not drawn),n,n,22267,u
CC1(C)OC(=O)C(=CNc2ccccc2)C(=O)O1,n,n,18882,n
COc1ccc(N2C(=O)CC(SCCc3nc4ccccc4[nH]3)C2=O)cc1 (stereo not drawn),n,n,19552,n
CCCCN(C=O)c1c(CC)nc2ccc(C(=O)NCCN(C)C)cn12,n,n,n,n
CCCCc1ccc(NC(=O)c2c(C)noc2C)cc1,n,n,17390,n
COC(=O)c1ccc(C)c(NC(=O)c2nn(C)c(=O)c3ccccc23)c1,n,n,22678,u
O=C(CS(=O)c1cccc(Cl)c1)Nc1ccccc1Cl (stereo not drawn),n,n,22003,u
COc1ccccc1NC(=O)CN(C)S(=O)(=O)c1cccc2cccnc12,n,n,n,n
Cc1ccc(NC(=O)CN2C(=O)CNC2=O)cc1,n,n,n,n
O=C(CCC1CC(=O)Nc2ccccc21)NCc1ccc(F)cc1 (stereo not drawn),n,n,18975,n
COc1ccc(CC(=O)NNC(=O)c2ccco2)cc1OC,n,n,n,n
Cn1c(SCCOc2ccccc2Cl)nnc1-c1cccs1,n,n,22281,n
C=CCn1c(=O)/c(=C/c2cc(OC)c(OC)c(OC)c2)s/c1=C(/C#N)c1nc2ccccc2n1C,60.9,58.3,n,112.3
Cc1ccn2c(C(=O)N/N=C\c3cccs3)c(C)nc2c1,n,n,21815,n
COc1ccc(C2=NO[C@@H]3C(=O)N(C4CCCCC4)C(=O)[C@H]23)cc1OC,n,n,22002,n
Cc1ccccc1-c1nn2c(-c3ccccc3)nnc2s1,n,n,n,n
Cc1oc(-c2ccc(Cl)cc2)nc1CN1CCCC(C(=O)NCc2ccccn2)C1 (stereo not drawn),n,n,22724,n
CCOC(=O)c1cnn(CCOC(=O)c2ccccc2)c1NC(=O)c1ccccc1,n,n,n,n
O=C(Cn1cncn1)c1ccccc1Br,n,n,n,n
CCOC(=O)c1cccc(NS(=O)(=O)c2c(C)[nH]c(=O)[nH]c2=O)c1,n,n,19045,n
Cc1cc(NN)nc(NS(=O)(=O)c2ccc(Cl)cc2)n1,n,n,n,n
CC(C)Nc1nc(NC(C)C)nc(NS(=O)(=O)c2ccc(N)cc2)n1,n,n,u,n
C/C(N)=C(/C#N)C(=O)CSc1nnnn1-c1ccc(C)cc1C,n,n,19626,n
O=C(NCCCn1ccnc1)Nc1ccc(Cl)cc1,n,n,24742,u
COc1cccc(-c2cc(C(=O)Nc3c(C)nn(Cc4ccccc4C)c3C)no2)c1,n,n,19715,n
SMILES,Anthrax LF prot,BoNT-F LC inh,Bead autofluor,BoNT-A LC inh2
O=C(Nc1ncnc2c1C(c1ccccc1)c1c(ccc3ccccc13)O2)c1ccccc1 (stereo not drawn),n,n,n,n
N#Cc1ccc(C(=O)Nc2ccc(N3CCN(C(=O)c4ccco4)CC3)cc2)c(F)c1,n,n,24354,n
O=C(NCc1ccc(F)cc1)c1noc2c1CCCC2,n,n,19451,n
Cc1ccc(C)c(N2CCN(S(=O)(=O)c3ccc4c(c3)CCN4C(=O)CCC(=O)O)CC2)c1,n,n,n,n
CCSc1nc(O)c(CC)c(=O)n1C(C)CC (stereo not drawn),n,n,22314,n
CC(C)(C)c1cccc(Oc2nn[nH]n2)c1,n,n,n,n
O=C(CN1CCC(c2nc3ccccc3[nH]2)CC1)Nc1ccc2c(c1)OCO2,n,n,21412,n
Cc1cc(NC(=O)CSc2nnc(CNc3ccc(F)cc3)n2C2CCCCC2)no1,n,n,23158,n
CCOC(=O)c1c(NC(=O)CN2CCCc3ccccc32)sc(C)c1CC,n,n,n,n
CC1=C(C(=O)OC(C)C)C(c2cccnc2)C2=C(CCCC2=O)N1 (stereo not drawn),n,n,n,n
O=S1(=O)CC(N2CCSCC2)CN1Cc1cn(Cc2ccc(F)cc2)nn1 (stereo not drawn),n,n,n,n
Cc1cc2c(cc(C(=O)OC(C)C(=O)NCc3ccc(F)cc3)n2C)o1 (stereo not drawn),n,n,n,n
Cc1cc2oc(C(=O)N(Cc3ccco3)C3CCS(=O)(=O)C3)cc(=O)c2cc1Cl (stereo not drawn),n,n,23579,n
CCOc1ccc(C(=O)NCC(=O)Nc2ccc(N3CCOCC3)cc2)cc1OCC,n,n,n,n
Cn1c(C(=O)Nc2ccc3c(c2)OCO3)cc2sccc21,n,n,n,n
Cc1ccc([N+](=O)[O-])cc1NC(=O)Nc1onc(C)c1C,n,u,n,n
O=C1CC(N2CCN(c3ccc(Cl)c(Cl)c3)CC2)C(=O)N1 (stereo not drawn),n,n,21082,n
O=C(NCc1ccc(Cl)cc1)C(=O)NCC1OCCN1S(=O)(=O)c1cc(F)ccc1F (stereo not drawn),n,n,n,n
CCOC(=O)C1CCN(Cc2ccc(OC)c(C)c2OC)CC1,n,n,16792,n
